Laboratory results reported in PubChem BioAssay (NCI).
Compounds without any hit were thinned out: in the full panel of roughly 79,000, 15% have a hit. No stated cut-off is given here; in the data, active means growth inhibition above about 70%; inactive means the rest.

Columns and labels:
[1] = NCI Yeast Anticancer Drug Screen. Data for the rad50 strain (AID 155);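 further: 0% = growth of vehicle-only cultures of the same strain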; conditions: S. cerevisiae rad50 strain growth inhibition; at 50.0 µM; active compounds read high
Outline: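 Vehicle-treated cultures provide the reference for the growth inhibition reported for compound-exposed, repair-deficient yeast.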

[2] = NCI Yeast Anticancer Drug Screen. Data for the mec2-1 strain (AID 157); conditions: S. cerevisiae mec2-1 strain, at 50.0 µM, active compounds read high
Outline: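 Mutant yeast (mec2-1) grown with compound; growth inhibition relative to vehicle control reported.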

[3] = NCI Yeast Anticancer Drug Screen. Data for the sgs1 mgt1 strain (AID 161);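 further: 0% = growth of cultures given vehicle only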; conditions: S. cerevisiae sgs1 mgt1 strain, at 50.0 µM, active compounds read high
Outline: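 Compounds are added to genetically altered yeast, and growth is compared with cultures given vehicle alone to give percent inhibition.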

[4] = NCI Yeast Anticancer Drug Screen. Data for the cln2 rad14 strain (AID 165);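 further: 0% = growth equal to vehicle treated cultures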; conditions: S. cerevisiae cln2 rad14 strain, at 50.0 µM, active compounds read high
Outline: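 Readout is yeast growth inhibition versus vehicle-treated controls, using a strain with cln2 and rad14 alterations exposed to compound.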

[5] = NCI Yeast Anticancer Drug Screen. Data for the bub3 strain (AID 167); conditions: S. cerevisiae bub3 mutant strain, at 50.0 µM, active compounds read high
Outline: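 Mutant yeast screening strain plus compound; vehicle-treated cultures serve as the 0% inhibition reference.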

[6] = NCI Yeast Anticancer Drug Screen. Data for the mlh1 rad18 strain (AID 175); conditions: S. cerevisiae mlh1 rad18 strain growth inhibition; at 50.0 µM; active compounds read high
Outline: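 Genetically defined yeast (DNA repair-deficient) exposed to compounds; growth inhibition determined relative to vehicle.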

Measured: growth inhibition

CCOC(=O)C1(C(=O)OCC)C(C#N)(C#N)C1(C#N)C#N
inactive: [1] -0.8% | [2] 1.75% | [3] -7.2% | [4] -7.3% | [5] -1.65% | [6] -11.3%

Cc1csc2nc3[nH]ncc3c(=O)n12
inactive: [1] -21.6% | [2] -59% | [3] -15.1% | [4] -9.85% | [5] -5.65% | [6] -14.9%

CCC1(CC)SCC(C)(O)NC1=O (stereo not given)
inactive: [1] 1.95% | [2] -12.5% | [3] -7.15% | [4] -35.4% | [5] -10.6% | [6] -4.75%

Cc1ccc(C)c(NC(=O)NCc2ccc(Cl)cc2)c1
inactive: [1] -7.65% | [2] -41.2% | [3] -11.4% | [4] 13.2% | [5] -58.1% | [6] 10.2%

N#CC(=C1C=CC(=NOC(=O)c2ccccc2)C=C1)c1ccccc1
inactive: [1] -0.75% | [2] 1.2% | [3] 4.8% | [4] -5.75% | [5] -2.7% | [6] -6.85%

CC(=O)C(CCN(C)C)c1ccc2c(c1)CCc1ccccc1-2 (stereo not given)
inactive: [1] 13.3% | [2] 5.65% | [3] 19.4% | [4] -8.45% | [5] 13.3% | [6] 27.6%

Cn1c(Cl)c(C=O)c(=O)n(C)c1=O
inactive: [1] 17.8% | [2] -4.7% | [3] -5.95% | [4] -0.45% | [5] 7% | [6] -2.55%

O=C(O)c1ccc(C(=O)O)c(C(=O)O)c1.[NH-]C1CCCCC1[NH-].[Pd+2]
inactive: [1] 11.1% | [2] 5.2% | [3] 7.9% | [4] 10.6% | [5] 3.95% | [6] 9.65%

O=C(NC[N+]12CCO[B-]1(c1ccc(Cl)cc1)OCC2)c1ccccc1O (stereo not given)
inactive: [1] 19.2% | [2] 0.25% | [3] 24.1% | [4] 25% | [5] 24% | [6] 56.3%

O=C(O)c1nn(-c2ccc(Cl)cc2)c2c1C(=O)c1ccccc1C2=O
inactive: [1] 20.9% | [2] 14.7% | [3] -1.75% | [4] 14.1% | [5] 12% | [6] 4.65%

O=C(CC(C(=O)c1cccs1)c1ccsc1)c1cccs1 (stereo not given)
inactive: [1] -23.8% | [2] -22.6% | [3] 0.85% | [4] 21% | [5] 25.8% | [6] -38.7%

CCc1ccc(NC(=O)Nc2cccc(Cl)c2)cc1
inactive: [1] -5.8% | [2] 14.4% | [3] -5.35% | [4] -19.6% | [5] -0.55% | [6] 4.9%

NNC(=O)CSc1ncnc2nc[nH]c12
inactive: [1] 1.3% | [2] 9.8% | [3] 0.55% | [4] -3% | [5] 9.65% | [6] -0.5%

NC(=O)c1cc2ccccc2c2ccccc12
inactive: [1] 0.65% | [2] -23.8% | [3] -15.6% | [4] -33.3% | [5] -1% | [6] -3.85%

Cc1cc(C)c(C)c(CN)c1C
inactive: [1] -20% | [2] -5.85% | [3] -9.35% | [4] 7.8% | [5] 13.7% | [6] -3%

Nc1cc(=O)[nH]c(N)n1
inactive: [1] 10.2% | [2] -23.9% | [3] -19.6% | [4] -83.9% | [5] -5% | [6] -21.9%

Cc1ccc(S(=O)(=O)N2CCC(N)=N2)cc1
inactive: [1] 4.8% | [2] -6.7% | [3] -3.75% | [4] -18.4% | [5] 0.45% | [6] -4.85%

CN(C)c1ccc(C(=O)C2N=NCC2c2ccccc2)cc1 (stereo not given)
inactive: [1] 10.3% | [2] -1.3% | [3] 13% | [4] 7.3% | [5] 12.8% | [6] 17.2%

CN(C)CCCN1N=Nc2cccc3cccc1c23
inactive: [1] 1.75% | [2] 8.25% | [3] -14.3% | [4] 11.7% | [5] 15.2% | [6] 20.1%

CCC1C(=O)OCc2c1cc1n(c2=O)C(CC)c2c-1nc1ccccc1c2Cl (stereo not given)
inactive: [1] 57.4% | [2] 14.6% | [3] 8.15% | [4] -28.3% | [5] -2.95% | [6] 4.55%
